Screens deposited in PubChem BioAssay by National Center for Advancing Translational Sciences (NCATS).
TDP1 cell CPT: qHTS for Inhibitors of human tyrosyl-DNA phosphodiesterase 1 (TDP1): qHTS in cells in presence of CPT; chicken DT40 Tdp1-/-;hTDP1 cells + 20 nM CPT, ATP luminescence, 48 h; Potency, µM (highest dose often 46.2 µM), for inactives: at the highest dose activity change, negative = growth inhibition, usual class: inhibitors; 420,000 compounds, 12% hits; AID 686979, 2013; also: nearly all actives have a fitted effect of over 55% in size
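Chicken DT40 Tdp1-/- cells stably complemented with human TDP1 were seeded at 400 cells/well in medium containing 20 nM camptothecin, exposed to pin-transferred compounds, and grown at 37 °C for at least 48 hr. Viability was read as ATP luminescence.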
DT40 TDP1 no CPT: qHTS for Inhibitors of human tyrosyl-DNA phosphodiesterase 1 (TDP1): qHTS in cells in absence of CPT; 420,000 compounds, 15% hits; DT40 Tdp1-/- hTDP1 cells, no CPT, ATP luminescence, 48 h; AID 686978, 2013; Potency, µM (series often up to 46.2 µM), inactives show at the top dose activity change, negative = growth inhibition, most hits filed as inhibitors; also: nearly all actives have a fitted effect of over 55% in size
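Seeded 400 DT40-hTDP1 cells/well (vehicle DMSO, no 20 nM CPT); pinned compounds; ≥48 hr at 37 °C; CellTiter-Glo luminescence as viability measure.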
KB-3-1 tox: qHTS assay for MDR1-selective chemotherapeutics: Primary screen using the parental adenocarcinoma cell KB-3-1; KB-3-1 viability, CellTiter-Glo ATP luminescence, 72 h; Potency, µM (titrated, usually from 46.1 µM), hits mostly cytotoxic; 400,000 compounds, 1.4% hits; also: nearly all actives have a fitted effect of over 60% in size
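Cytotoxicity in the drug-sensitive parental line KB-3-1 was scored as loss of CellTiter-Glo luminescence following 72 h incubation with compound. Values come from curve fitting of normalized concentration-response data.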
KB-V1 MDR tox: qHTS assay for MDR1-selective chemotherapeutics: Primary screen using the drug-selected MDR subline cells KB-V1 | KB-V1 MDR cells viability, CellTiter-Glo, 72 h | Potency, µM (highest dose often 46.1 µM), hits mostly cytotoxic | 400,000 compounds, 3.4% hits; also: nearly all actives have a fitted effect of over 60% in size
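In this primary screen, KB-V1 cells overexpressing P-gp are incubated with library compounds (lowest to highest concentration) for 72 h at 37 degrees C before a luminescent ATP viability read.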
HT1080 IDH1KD tx: qHTS for induction of synthetic lethality in tumor cells producing 2HG: qHTS for the HT-1080-IDH1KD cell line; 360,000 compounds, 2% hits; AID 686971, 2013; HT-1080 IDH1 knockdown viability, ATP luminescence, 48 h; Potency, µM (titrated, usually from 46.1 µM), inactives show top-dose activity, negative = toxicity, usual class: cytotoxic;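 also: 0% = DMSO wells and -100% = cell-free medium wells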
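CellTiter-Glo luminescence after 48 h compound exposure at 37 degrees C of IDH1-knockdown HT-1080 cells in 5% FBS RPMI. %Activity scaled between DMSO wells and cell-free media wells, with curves fitted and assigned curve classes.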
HT1080NT lethal: qHTS for induction of synthetic lethality in tumor cells producing 2HG: qHTS for the HT-1080-NT fibrosarcoma cell line; 360,000 compounds, 1.6% hits; Potency, µM (doses to about 46.1 µM), for the others: at the top dose activity, negative = less viability, usual class: cytotoxic; HT-1080-NT fibrosarcoma viability, CellTiter-Glo ATP luminescence, 48 h;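 also: NT is the 2HG producing partner of a matched IDH1 knockdown line; 0% = DMSO-treated cells and -100% = media-only wells without cells; nearly all actives have a fitted effect of over 55% in size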
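Viability by CellTiter-Glo luminescence after 48 h compound exposure at 37C of HT-1080-NT cells (750/well, RPMI, 5% FBS). % activity scaled between DMSO wells and medium-only wells, then curve-fitted and categorized by curve class.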
Starred values were filed as active, the others as inactive; i = inactive; ? = inconclusive; · = not tested or not shown. An excerpt weighted towards active compounds, which were near 19% of everything screened. Calls follow the shape of the dose curve; as a rule, active = well fitted curve in the direction sought with a large enough effect; inconclusive = small, poorly fitted or top-dose-only effect, or another doubt; inactive = no such curve, though single readings can be large; an effect the other way counts as inactive or inconclusive. Unless noted, % is scaled to controls: 0 for no effect and ±100 for the full control effect; potency is read from the fitted curve at half-maximal effect.

SMILES	TDP1 cell CPT	DT40 TDP1 no CPT	KB-3-1 tox	KB-V1 MDR tox	HT1080 IDH1KD tx	HT1080NT lethal
CCCCCCN1C[C@H](O)[C@@H](n2cc(-c3ccc(F)cc3)nn2)C[C@@H]1c1ccc(C)cc1	?	23µM*	i	?	-7%	-8%
CN1CCN(C2=Cc3ccccc3Sc3cc(F)c(Cl)cc32)CC1	?	29µM*	?	?	?	?
Cc1ccc(C)c(Nc2ccc(C(=O)NCCc3ccccc3)cn2)c1	?	-21%	i	i	17%	19%
CC1CC(C)CN(CC(=O)N2CCCc3c2c(=O)oc2ccc(OCc4ccccc4)cc32)C1 (stereo not given)	21µM*	12µM*	?	i	?	?
O=C(Nc1ccc2c(c1)OCCO2)N1CCN(Cc2ccccc2)CC1	-3%	-5%	i	?	12%	-5%
Cc1ccccc1-n1nc2c(c1NC(=O)CCCl)CSC2	?	?	i	i	0%	1%
CCc1nc2c(OCc3ccccc3C)cccn2c1N(C)C(=O)C(C)C	18µM*	16µM*	i	i	4%	-6%
COC(=O)c1ccc2nc(C3CCCCC3)c(Cc3ccc(OC)cc3C)n2c1	?	?	i	i	-5%	1%
COc1cc(CNC(=O)c2cnc3c(-c4cccc(C)c4)c(C)nn3c2C)cc(OC)c1OC	12µM*	16µM*	i	?	·	·
COc1cc(OC)c2cc(C(=O)N[C@H](C(=O)N3CCC[C@H]3C(=O)O)C(C)C)n(C)c2c1	9%	-1%	i	?	11%	12%
CCOC(=O)C1(Cc2ccc(OC)cc2)CCN(C(=O)c2ccoc2C)CC1	?	?	i	i	0%	1%
O=C(N/N=C/c1cccnc1)c1cc(-c2cccs2)nc2ccccc12	?	16µM*	16µM*	?	?	?
CC1CCc2nc(NC(=O)CN3CCN(c4ccccc4)CC3)sc2C1 (stereo not given)	?	21µM*	i	i	-4%	2%
Cc1ccc(S(=O)(=O)N(C)Cc2nc(-c3ccc(Br)cc3)no2)cc1	?	18µM*	?	i	-15%	2%
Oc1c(Br)cc(Br)cc1/C=N/N1CCN(Cc2ccccc2)CC1	?	?	i	?	-3%	-2%
N#Cc1ccccc1CSc1nc(N)cc(N)n1	-6%	-8%	i	?	1%	1%
C=CCn1c(-c2cccnc2Cl)nc2cc(Cl)c(Cl)cc21	18µM*	?	i	i	-24%	-22%
CCC1Sc2ccccc2N(CC(=O)NCc2ccccc2OC)C1=O (stereo not given)	-2%	-21%	i	21µM*	3%	1%
CCS(=O)(=O)N1CCC(C(=O)NCCc2ccccc2)CC1	1%	-5%	i	i	6%	-3%
CCOCCCNC(=O)c1cc(Nc2ccc(OC)cc2OC)nc2ccccc12	?	-20%	i	i	3%	6%
CC(C)N(C(=O)CSc1nnnn1-c1ccc2c(c1)OCO2)C(C)C	-27%	?	i	i	3%	7%
COC(=O)C1CCC(=O)N1C(c1ccc(OC)cc1)c1cc(OC)c(OC)c(OC)c1 (stereo not given)	1.5µM*	1.3µM*	0.82µM*	7.3µM*	?	1.2µM*
